45 compounds from PubChem BioAssay AID602332 (National Center for Advancing Translational Sciences (NCATS), 2012) can be followed below.

Several values for one entry are separate records, joined by “and”; a condition that tells them apart may be missing. Equal values may be shown once. The whole screen tested about 420,000 compounds, of which about 75 (0.02%) were called active. Only a selection was taken, and actives are over-represented in it overall. Where a structure was tested more than once in an assay, its records may differ in their call. Values without a mark were called inactive. Calls follow the shape of the dose curve; as a rule, active = well fitted activation curve with a large enough effect; inconclusive = small, poorly fitted or top-dose-only effect; inactive = no such curve, though single readings can be large or run the other way.
Potency is read from the fitted curve at half-maximal effect.

A short description of this experiment: qHTS for Inducers of the Endoplasmic Reticulum Stress Response (ERSR) in Human Glioma: qHTS. Also: nearly all actives have a fitted effect of over 35% in size. As to activation: % of control where 0% means no effect. The settings on record: U87-MG GRP78 promoter luciferase reporter, 16 h; activation: active compounds read high. The source says:
Primary protein unfolding takes place for many diseases, including diabetes and hypoxia, , and triggers a reaction in the cells called ER stress response (ERSR). ). ERSR is designed as a repair mechanism, but ultimately leads to cell death via apoptosis if conditions triggering protein unfolding persist (1). The molecular clue to ERSR activation is the enhancement of the expression of key molecular chaperones, including the glucose regulated protein (GRP) 78. GRP78 is the main sensor for protein folding and the main actuator of the ERSR.
In a collaboration between the Southern Research Institute and the NIH Chemical Genomics Center, a cell based screen was developed that reliably uses GRP78 as a sensor to identify small molecules as inducers of ERSR. In resting conditions, GRP78 binds proteins and acts as a natural repressor. Once unfolded proteins are present in the ER, GRP78 releases some of the repressors and binds to the unfolded proteins. The release of the repressors executes the ERSR program. Using a human glioma cell line in a miniaturized, luminescent format, a high-throughput screen was developed to identify actuators of the ERSR.
(1) Soboloff, J. and S. A. Berger (2002). "Sustained ER Ca2+ depletion suppresses protein synthesis and induces activation-enhanced cell death in mast cells." J Biol Chem 277(16): 13812-20.
NIH Chemical Genomics Center [NCGC]
NIH Molecular Libraries Probe Centers Network [MLPCN]
Assay Submitter (PI): Maurizio Grimaldi, Southern Research Institute
Stable transfected human glioma cell line, U87-MG, are dispensed at density 1000 cells/well into Greiner white solid bottom 1536-well assay plates. Compounds are transferred via Kalypsys pin tool equipped with 1536-pin array (10nl slotted pins, V&P Scientific, San Diego, CA). The assay plates will be incubated for 16 hours and developed by adding appropriate quantities of the Promega Bright Glo reagent. The plates will be incubated at room temperature for 10 minutes prior to being transferred into a ViewLux high-throughput CCD imager (PerkinElmer), wherein end-point measurements of luminescence are acquired.
On the technique in general: Quantitative high-throughput screening tests each substance at several concentrations.
On to `Cc1cccc(CNc2ccnc(-c3cccnc3)n2)c1`, for which the activation was 6.2%.
The same measure, in the same setting: with `COc1ccc(COC(=O)N/N=C2/C[C@@H](O)[C@@H](O)[C@@H]3[C@@H]4C(=O)N([C@@H](C)c5ccccc5)C(=O)[C@H]4CC[C@@H]23)cc1` the figure was -1.75%; with `NNc1nnc(Cc2ccncc2)c2ccccc12`, -5.05%.
Same read-out and setting: for `CC(=O)Nc1cc(C(=O)N2CCc3c(Cl)cccc3C2)cc2ncn(CCc3ccccn3)c12` the value was -1.89%; for `CCc1nc2cc(C(=O)NCC3CCS(=O)(=O)C3)cc(NC(=O)c3ccccc3OC)c2n1C` (stereo unspecified), -5.29%; for `CC1O[C@@H](Oc2c(-c3ccc(O)c(O)c3)oc3cc(O)cc(O)c3c2=O)C(O)C(O)C1O` (stereo partly specified), -2.63%.
Still for that read-out and setting: for `COCc1c(C(=O)NC2CCCCC2)cnn1-c1nccc(-c2ccccc2OC)n1` the value was 0.854%.
Turning to `C#C[C@]1(O)CC[C@H]2[C@@H]3CCC4=CC(=O)CC[C@@H]4[C@H]3CC[C@@]21CC`, the Potency was 20 µM (active); the activation is 3.01% and -1.02%.
For the compound `COc1ccc(C)cc1N1C(=O)[C@@H]2C[C@H]1CN2Cc1cccc(OC)c1O`, the activation was -3.49%.
Consider `CCOC(OCC)OCC`, for which the activation was 3.31%.
On to `Cc1ccc(/C=C(\C#N)C(=O)Nc2cc(C)ccc2C)cc1`, for which the activation is -3.56%.
Same read-out and setting: with `C=C1C(=CC=C2CCC[C@]3(C)[C@@H]([C@H](C)C=C[C@H](C)C(C)C)CC[C@@H]23)C[C@@H](O)C[C@@H]1O` the figure was -0.319%; with `CC[C@H](C)[C@H](NC(=O)[C@H](Cc1cnc[nH]1)NC(=O)[C@@H](N)CCC(=O)O)C(=O)N1CCC[C@H]1C(=O)N[C@@H](C)C(=O)O`, -2.54%.
On the same count and under the same terms, for `CO[C@H]1COC(=O)[C@@H](OCc2ccccc2)/C=C\[C@H](C)[C@@H](OC)COC(=O)[C@H](OCc2ccccc2)/C=C\[C@@H]1C` the value was -0.0422%; for `O=C(C[n+]1ccncc1)c1ccc2c(c1)CCCC2`, -0.663%; for `CC(=O)OCC1OC(C#Cc2ccccc2Cl)C=CC1OC(C)=O` (stereo unspecified), -1.79%.
Same read-out and setting: with `Cc1ccc(-c2ccc(C(=O)N3CCc4nnc(CNC(=O)c5ccccc5)n4CC3)cc2)cc1` the figure was -3.28%; with `CCOC(=O)[C@]1(C(/C=C/c2ccco2)NC(=O)OC)CCCC1=O` (stereo partly specified), -4.35%; with `COc1cc(=O)n2c(c1C(=O)N(C)Cc1nccs1)CCN(Cc1ccc(Cl)cc1)CC2`, -5.15%.
Consider `CNCCCOc1cc2nc(N3CCCN(C)CC3)nc(NC3CCN(C)CC3)c2cc1OC`, for which the activation was -4.57%.
With `C[C@@H]1CN(Cc2ccc3c(c2)CN(Cc2ccc(Oc4ncccn4)cc2)CCO3)C[C@H](C)O1`, the activation was -2.33%.
Same read-out and setting: with `CC[C@H](C)[C@H](NC(=O)[C@@H](N)CCC(=O)O)C(=O)N[C@@H](CC(C)C)C(=O)N[C@@H](CC(=O)O)C(=O)N[C@H](C(=O)N1CCC[C@H]1C(=O)N[C@@H](CO)C(=O)N[C@H](C(=O)O)[C@@H](C)O)C(C)C` the figure was -2.27%; with `CO[C@H]1C[C@@H](O[C@@H]2[C@@H](C)O[C@@H](O[C@@H]3/C(C)=C/CC4C[C@@H](C[C@]5(C=C[C@@H](C)[C@H](C6CCCCC6)O5)O4)OC(=O)[C@@H]4C=C(C)[C@@H](O)[C@H]5OC/C(=C\C=C\[C@@H]3C)[C@]54O)C[C@H]2OC)O[C@@H](C)[C@@H]1O`, -9.58%.
Consider `COCC(=O)Nc1cc(C(=O)N2CCCC(c3ccccc3)CC2)c2c(c1)nc(-c1ccncc1)n2C` (stereo unspecified), for which the activation was 1.99%.
`CN1CCc2nc(-c3ccccc3)c(-c3ccccc3)cc2C1`: the activation is -5.76%.
As for `COc1cccc([C@H]2Oc3ccc(OC)cc3/C(=N\OCC[C@@H]3C=C[C@H](OC(C)=O)[C@H](COC(C)=O)O3)[C@@H]2O)c1`, the activation was -2.8%.
On the same count and under the same terms, for `Cc1cc[n+](C2CCCCC2)cc1` the value was 0.895%; for `CN(C)c1ccc(CN2CCOc3ccc(CN4CCC(O)(c5cccnc5)CC4)cc3C2)cc1`, -1.82%; for `C=C(C)C1CC=C(CO)CC1` (stereo unspecified), -1.71%.
On the same count and under the same terms, for `O=C(c1cccc(Cn2cccn2)c1)N1CCOc2c(cc(-c3csc4ccccc34)cc2OC2CCOC2)C1` (stereo unspecified) the value was -1.78%.
As to `CC(=O)Oc1c2c(c3c(c1CC=C(C)C)O[C@@]14C(=CC5CC1C(C)(C)OC4(C/C=C(\C)C(=O)O)C5=O)C3=O)OC(C)(CCC=C(C)C)C=C2` (stereo partly specified), the activation is -12.4%.
Still for that read-out and setting: with `CCOC(=O)N/N=C1/C[C@@H](O)[C@@H](O)[C@@H]2[C@@H]3C(=O)N(CC)C(=O)[C@H]3CC[C@H]12` the figure was -5.32%; with `CCC1(C2CCN(Cc3cccnc3)CC2)NC(=O)N(CC2COc3ccccc3O2)C1=O` (stereo unspecified), -3.69%.
The same measure, in the same setting: for `CCC1(C2CCN(C(=O)c3cccc(F)c3F)CC2)NC(=O)N(CCc2scnc2C)C1=O` (stereo unspecified) the value was -1.9%; for `O=C(c1cccc(F)c1)N1CCC2(CCCN(Cc3ccncc3)C2)CC1`, -4.07%; for `CCCS(=O)(=O)NCc1c(C)ncc2c1CCN(C(=O)c1ccc(F)c(F)c1)C2`, -4.76%.
Regarding `COC(=O)[C@@H]1C[C@H](NC(=O)c2ccccc2C(F)(F)F)CN1Cc1cccc(O)c1`, the activation is -4.69%.
On the same count and under the same terms, with `O=C(CCN1Cc2ccccc2OC(c2ccccc2)C1)N[C@@H]1CS(=O)(=O)C[C@H]1O` (stereo partly specified) the figure was -4.81%.
As to `COCC1CCCN(Cc2ccc3c(c2)CN(C(=O)c2ccnn2C)CCO3)C1` (stereo unspecified), the activation was -2.07%.
Still for that read-out and setting: for `O=c1cc(-c2ccc(O)c(O)c2)oc2cccc(O)c12` the value was -2.34%; for `O=C(c1cn(CC2CCCN(Cc3cc4ccccc4s3)C2)nn1)N1CCCC1` (stereo unspecified), -4.62%; for `O=S(O)S(=O)(=O)O`, -8.27%.
Turning to `CC1(C)OC(C(O)(c2ccccc2)c2ccccc2)C(C(O)(c2ccccc2)c2ccccc2)O1` (stereo unspecified), the activation is -4.02%.
With `COc1ccc2c(c1)CCc1cnc(-n3ncc(C(=O)NCc4cccnc4)c3C3CC3)nc1-2`, the activation was -2.79%.
For the compound `C=C1/C(=C\C=C2\CCCC3(C)C2CCC3C(C)/C=C/C(O)C2CC2)CC(O)CC1O` (stereo unspecified), the activation was -9.49%.
